# Screening data: PubChem, Sanford-Burnham Center for Chemical Genomics
# The full list was thinned out, with hits kept by preference.
# ER stress surv – ER stress cell death inhibition; CSM14.1 thapsigargin ER stress survival, ATP luminescence; relative survival (cellular ATP), % at 15 µg/mL (by protocol); 0.33% of 48,000 active;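 active = survival measured by cellular ATP above 50% at 15 µg/ml in the first screen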;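 note: cell death triggered by about 15 µM thapsigargin; ATP read 24 h after thapsigargin was added; plate controls were thapsigargin with DMSO for no effect and DMSO without thapsigargin for full effect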
# * marks the source's active call; other numbers are inactive results.
SMILES,ER stress surv
COC(C(=O)Nc1ccc(Br)cc1C(=O)c1ccccc1)c1ccccc1 (centres undefined),72*
CCCCCCOC(=O)C1CN1C(Cc1ccccc1)C(=O)OC (centres undefined),4
COC(C(=O)Nc1ccc(Br)cc1C(=O)c1ccccc1Cl)c1ccccc1 (centres undefined),11
O=C(COc1ccc(Cl)cc1)N1CCN(Cc2cccc(F)c2)CC1,-2
O=[N+]([O-])N=C1NC(OCc2ccccc2)C(OCc2ccccc2)N1 (centres undefined),4
